# Assay outcomes (PubChem)
# USP28 block: blocks human USP28 ubiquitin-rhodamine cleavage. Q96RU2. purified USP28, Ub-rhodamine cleavage fluorescence, 30 min. inhibition, % at 25 µM. actives 3% (n = 47,000). AID 1645857
# USP8 block: blocks human USP8 ubiquitin-rhodamine cleavage; purified USP8, Ub-rhodamine cleavage fluorescence, 30 min; AID 1645853; inhibition, % at 20 µM; P40818; actives 4.2% (n = 47,000)
# USP17 inh: blocks human USP17 ubiquitin-rhodamine cleavage | actives 6.5% (n = 47,000) | AID 1645855 | inhibition, % at 50 µM | purified USP17, Ub-rhodamine cleavage fluorescence, 3 h | A8MUK1
# USP30 block: inhibitors of human USP30 deubiquitinase | Q70CQ3 | purified USP30, Ub-rhodamine cleavage fluorescence | inhibition, % at 25 µM | actives 5.3% (n = 47,000) | AID 1645860
# * hit, by the source's call; / = no result given. A selection: hits, their analogues and other compounds. The true share with any hit is near 14%. Rule as the data show it: active = inhibition above about 30%; inactive = the rest.
SMILES,USP28 block,USP8 block,USP17 inh,USP30 block
Cc1ccc(NC(=O)Cn2c(=O)n(-c3ccc(CC(=O)NCc4ccco4)cc3)c(=O)c3sccc32)c(C)c1,/,15,69*,/
Cc1ccc(-c2nc(CCN(C)C(=O)c3cccc(F)c3)no2)cc1,0,4,-11,1
CCCc1cc(N2CCCCC2)n2nc(-c3cccnc3)nc2n1,19,2,10,31*
O=C(Nc1ccccc1)c1ccc(-c2ccc(N3CCCC3)nn2)cc1,22,15,22,39*
O=C(c1ccccc1Sc1nccnc1Oc1ccccc1)N1CCC2(CC1)OCCO2,4,-1,-2,7
CC(C)(C)C(=O)c1cn(CC(=O)N2CCCc3ccccc32)c2ccccc12,12,7,4,12
COc1ccnc2c1c(=O)n(CC(=O)NCc1ccccc1Cl)c(=O)n2C,3,0,13,42*
COc1ccc(CNC(=O)[C@H](CCSC)NC(=O)N2CCn3c2nc2ccccc23)cc1,-3,3,9,44*
O=C(COC(=O)c1ccccc1NC(=O)c1ccc(Oc2ccccc2)cc1)c1ccc2c(c1)OCO2,-3,-1,-3,-3
CC1Cc2cc(S(=O)(=O)N(C)Cc3ccccc3)ccc2N1C(=O)C1CC1 (stereo not given),22,0,4,25
COc1c(C)ncc(CNCCc2c[nH]c3ccccc23)c1-c1cncn1C,-9,0,-9,-23
Cc1c(C)n(C)c2ccc(C(=O)NC3CCN(Cc4ccccc4)CC3)cc12,35*,-50,0,-33
O=C(Cc1ccc(F)cc1)Nc1ccc(-c2nc3cccnc3s2)cc1,-28,-12,-45,-44
Cc1ccc(NC(=O)c2cn[nH]c2S(=O)(=O)Nc2ccccc2)cc1F,7,-2,7,3
CC1CCc2c(sc3nc(CN4CCOCC4)nc(Nc4ccc(C(C)(C)C)cc4)c23)C1 (stereo not given),4,31*,16,9
O=C(NCc1ccco1)[C@H]1CC[C@@H]2[C@@H](CCN2Cc2nccs2)O1,4,10,0,2
CC(NC(=O)c1c(O)c2cnn(Cc3ccccc3)c2[nH]c1=O)c1ccccc1 (stereo not given),-1,86*,12,-145
CCc1ccc(-n2nc(C)c3c2NC(=O)CC3C(=O)c2ccc3c(c2)OCCO3)cc1 (stereo not given),0,-1,57*,-2
COc1ccc(NC(=O)Cc2sc(Nc3cccc(OC)c3)nc2O)cc1,1,-10,1,-27
CC(C)(C)c1cc(C(=O)NCc2cnc(C3CCCCO3)nc2)n[nH]1 (stereo not given),-5,0,0,3
COc1ccc(C(=O)NCc2nnc(SCC(=O)Nc3ccc(C)c(Cl)c3)o2)cc1,8,2,5,18
Cc1cc(C)cc(N(CCC(=O)Nc2ccc(N3CCOCC3)cc2)S(=O)(=O)c2ccc(Cl)cc2)c1,13,32*,32*,41*
O=C(Nc1ccccc1F)c1nnn(-c2ccccc2)n1,-12,-2,0,0
c1ccc(-n2nnc(-c3noc(-c4ccccn4)n3)c2-c2ccncc2)cc1,20,32*,64*,4
Cc1cccc(CN2C[C@@H]3c4nc(N5CCCC5)ncc4CS(=O)(=O)[C@@H]3C2)c1,-28,-13,-30,-107
SMILES,USP28 block,USP8 block,USP17 inh,USP30 block
Cc1ccc(S(=O)(=O)CCC(=O)OCC(=O)c2cc(C)n(-c3ccc4c(c3)OCO4)c2C)cc1,18,58*,41*,3
NS(=O)(=O)c1ccc(CCNC(=O)C(=O)c2c[nH]c3ccccc23)cc1,36*,17,10,15
NC(=O)C(OC(=O)CSc1ccccc1)c1ccccc1 (stereo not given),11,25,11,32*
Cc1ccc(C)c(S(=O)(=O)N2CCN(c3nc(-c4cccs4)nc4ccccc34)CC2)c1,6,-47,14,31*
Cn1c(COc2cccc3cccnc23)nnc1SCC(N)=O,-13,2,-8,-20
Cn1c(=O)cc(C(=O)Nc2cc(C(F)(F)F)cc(C(F)(F)F)c2)[nH]c1=O,12,20,21,36*
O=C(C1CCC1)N1CCC(c2nc3c(nnn3Cc3ccccc3Cl)c(=O)[nH]2)CC1,18,19,25,32*
CS(=O)(=O)c1cccc(N2CCN(Cc3ccc(F)cc3F)C2=O)c1,33*,-18,-27,9
O=S(=O)(NCc1csc2ccc(Cl)cc12)c1cccc2cccnc12,10,38*,6,29
O=C(CSc1n[nH]c2nc3ccccc3n12)Nc1ccc2c(c1)OCCO2,31*,-6,27,10
CC(C)c1cc(N2CCCCC2)n2nc(-c3cccnc3)nc2n1,/,4,-5,/
